In PubChem BioAssay (NCATS):
Records with an inconclusive call do not appear. The source made the active and inactive calls. Unless noted, the call rests on the fitted dose curve; in most records, active means well fitted curve in the direction sought with a large enough effect; inconclusive means small, poorly fitted or top-dose-only effect, or another doubt; inactive means no such curve, though single readings can be large; an effect the other way counts as inactive or inconclusive.

What was measured:
[1] = MCF7 Cancer Cell Toxicity qHTS against the NCATS CANVASS Library (AID 1347369)
Method in brief: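 Luminescent ATP signal (CellTiterGlo) served as the cytotoxicity read-out after MCF7 breast cancer cells had been incubated 72 hr at 37C with natural products in an 11-point titration.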

[2] = qHTS for ATAD5 Antagonist screened against the NCATS CANVASS Library (AID 1347370)
Method in brief: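 HEK293T cells with stably integrated ATAD5-luciferase reporter, 2000/well, 5 h attachment; compounds plus 10 µM 5-fluorouridine, 16 h at 37 °C. Luciferase luminescence read, with CellTiter-Fluor viability read first.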

[3] = J3T Cancer Cell Toxicity qHTS against the NCATS CANVASS Library (AID 1347371)
Method in brief: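 J3T dog glioma cells, 500 per well, treated 72 h at 37C with compounds (11-point qHTS); viability from ATP content by CellTiterGlo luminescence; bortezomib titration as control.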

[4] = biological target: Nuclear receptor subfamily 1 group I member 3 (Homo sapiens) (UniProt Q14994); experiment: qHTS for Constitutive Androstane Receptor (CAR) Antagonist screened against the NCATS CANVASS Library (AID 1347372)
Method in brief: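 HepG2 cells stably carrying hCAR and CYP2B6-2.2kb luciferase reporter, 2500 cells/well, compound with 50 nM CITCO agonist for 24hr at 37C. ONE-Glo luminescence measured CAR activity; CellTiter-Fluor read viability.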

[5] = biological target: Nuclear receptor subfamily 1 group I member 3 (Homo sapiens) (UniProt Q14994); experiment: qHTS for Constitutive Androstane Receptor (CAR) Agonist screened against the NCATS CANVASS Library (AID 1347373)
Method in brief: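 HepG2 cells stably carrying hCAR and a CYP2B6-2.2kb luciferase reporter, treated 24hr at 37C with compounds plus 1.5uM PK11195; activation by ONE-Glo luminescence, viability by CellTiter-Fluor.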

[6] = qHTS for Hypoxia signaling pathway (HIF-1) antagonists against the NCATS CANVASS Library (AID 1347374)
Method in brief: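 HRE-bla ME-180 cells in medium with 0.5% dialyzed FBS received compounds (11-point series) plus CoCl2 (60 uM addition stock) for 17 hrs at 37C. Beta-lactamase activity read with CCF4 (405 nm ex, 460/530 nm em); CellTiter-Glo viability measured in same wells.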

[7] = qHTS for Hypoxia signaling pathway (HIF-1) agonists against the NCATS CANVASS Library (AID 1347375)
Method in brief: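 HRE-bla ME-180 cells (0.5% dialyzed FBS) were pre-incubated 5 hrs at 37C, then exposed to compounds in an 11-point series for 17 hrs. Read-out was CCF4-AM beta-lactamase FRET (460/530 nm emissions), with CellTiter-Glo viability in the same wells.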

[8] = 10-beta competent E. coli microbial cell viability qHTS against the NCATS CANVASS Library (AID 1347376)
Method in brief: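 10-beta competent E. coli (0.2 OD) were exposed overnight at 37C to compounds in an 11-point series. Viability was read as ATP-dependent BacTiter-Glo luminescence after 20 min at room temperature.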

[9] = qHTS for H2AX Agonists against the NCATS CANVASS Library (AID 1347378)
Method in brief: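 TR-FRET readout (ex 320 nm, em 665/620 nm ratio) of phospho-H2AX (S139) in CHO-K1 lysates. Cells treated 3 hr at 37C with compound titration, 0.76% DMSO; lysis 30 min, antibody detection 24 hr at RT.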

[10] = qHTS for Inflammasome Signaling Inhibitors: IL-1-beta AlphaLISA screen against the NCATS CANVASS Library (AID 1347379)
Method in brief: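 THP-1 cells pretreated 1 hr with compound (up to 57.5 uM final), then stimulated with LPS (250 ng/mL final) and ATP (1.25 mM final). Secreted IL-1B measured by AlphaLISA after 16 hr; glyburide as positive control.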

[11] = qHTS for Antimalaria activity screened against the NCATS CANVASS Library (AID 1347380)
Method in brief: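 Red blood cells infected with P. falciparum Dd2 (2.5% hematocrit final, 0.3% parasitemia) were exposed to compounds in an 11-point qHTS series for 72 hr at 37C under 5% O2 and 5% CO2. Lysis buffer with SYBR Green was then added for 18 hr, and fluorescence was read at 485/535 nm.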

[12] = Inflammasome Signaling qHTS Counterscreen: IL-1-beta AlphaLISA counterscreen against the NCATS CANVASS Library (AID 1347381)
Method in brief: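 Cell-free interference check: compounds added to medium spiked with 4 pg purified IL-1β. Anti-IL-1β acceptor beads (6 ug/mL) with 0.6 nM biotinylated antibody added for 1 h at RT, then streptavidin donor beads (24 ug/mL) for 30 min in the dark. AlphaLISA read at 680/615 nm.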

[13] = Cytotoxicity qHTS for assessment of Hepg2 cells membrane integrity screened against the NCATS CANVASS Library (AID 1347387)
Method in brief: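 HepG2 cells (2000/well) attached overnight, then exposed 5 hr at 37C to compounds in an 11-point series (0.59 nM - 46 uM final). LDH release from damaged membranes read fluorometrically (CytoTox-ONE; 560/590 nm) after 10 min at room temperature.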

[14] = Secretion counterscreen for inhibitors of the SERCaMP assay screened against the NCATS CANVASS Library (AID 1347390)
Method in brief: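 Luminescence from constitutively secreted GLuc in SH-SY5Y-GLuc STOP cells, read after coelenterazine addition, served as read-out. Compounds tested 0.001 - 77 uM for 20 h at 37C; Brefeldin A as positive control.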

[15] = qHTS for activators of Nrf2/ARE signaling pathway screened against the NCATS CANVASS Library (AID 1347391)
Method in brief: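 ARE-bla HepG2 beta-lactamase reporter cells exposed to compounds for 16 h at 37C; CCF4 substrate 2 h, fluorescence at ex 405 nm, em 460/530 nm. Viability by CellTiter-Glo luminescence.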

[16] = qHTS for activators of dead-cell proteases activity screened against the NCATS CANVASS Library (AID 1347392)
Method in brief: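 HepG2 cells, 2000/well, attached 18 h at 37C, then exposed to compounds (11-point qHTS) for 5 h. Dead-cell protease release read as luminescence from cell-impermeant AAF-aminoluciferin substrate after 15 min at room temperature.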

[17] = qHTS for inhibitors of ER calcium dysfunction: SERCaMP assay screened against the NCATS CANVASS Library (AID 1347393)
Method in brief: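 SH-SY5Y GLuc-SERCaMP, 1000 cells/well, 4 h attach; cpd 16 h, 37C/5% CO2; thapsigargin (added as 6x 600 nM) 4 h; coelenterazine; luminescence. Reduced reporter release = ER Ca stabilization.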

[18] = Vero-766 cells viability qHTS against the NCATS CANVASS Library: Counterscreen for Zika virus inhibition assay (AID 1347394)
Method in brief: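 CellTiter-Glo luminescence, lower signal indicating cytotoxicity. Vero 766 cells without Zika virus, 1000 cells/well, plated overnight, then treated 72 h at 37C across an 11-point series.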

[19] = qHTS for inhibitors of Wild type Zika virus screened against the NCATS CANVASS Library (AID 1347396)
Method in brief: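 Protection against wild-type Zika cytopathic effect is measured in African green monkey Vero 766 cells exposed to an 11-point compound series. Surviving cells are quantified by CellTiter Glo luminescence after 72 h.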

[20] = Viability qHTS for inhibitors of the SERCaMP assay screened against the NCATS CANVASS Library (AID 1347400)
Method in brief: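 SH-SY5Y-GLuc SERCaMP MJH297-derived cells, 1000/well, plated 4 h, then exposed to compounds in an 11-point qHTS series for 48 h at 37C. Viability read as CellTiter-Glo luminescence.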

[21] = Redox Reaction Profiling qHTS: Assay Interference Panel against the NCATS CANVASS Library (AID 1347401)
Method in brief: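 Compounds in 11-point series incubated with 5 uM resazurin and 200 uM DTT in 50 mM HEPES pH 7.3, 50 mM NaCl. Resorufin fluorescence (Ex 525/Em 598) read before and after 15 min in the dark.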

[22] = qHTS for inhibitors of Rabies Virus screened against the NCATS CANVASS Library (AID 1347402; calls by dose curve)
[23] = Primary qHTS for small molecule stabilizers of the endoplasmic reticulum resident proteome: Secreted ER Calcium Modulated Protein (SERCaMP) assay (AID 1508630)
Method in brief: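 GLuc-SERCaMP-expressing SH-SY5Y cells, pretreated 16 h with compound, are challenged with thapsigargin to empty ER calcium stores; after 4 h, coelenterazine is added directly to the medium and luminescence is imaged.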

Measured: Potency

Chain of Nuclear receptor subfamily 1 group I member 3 (Homo sapiens) (Q14994 whole entry, looked up): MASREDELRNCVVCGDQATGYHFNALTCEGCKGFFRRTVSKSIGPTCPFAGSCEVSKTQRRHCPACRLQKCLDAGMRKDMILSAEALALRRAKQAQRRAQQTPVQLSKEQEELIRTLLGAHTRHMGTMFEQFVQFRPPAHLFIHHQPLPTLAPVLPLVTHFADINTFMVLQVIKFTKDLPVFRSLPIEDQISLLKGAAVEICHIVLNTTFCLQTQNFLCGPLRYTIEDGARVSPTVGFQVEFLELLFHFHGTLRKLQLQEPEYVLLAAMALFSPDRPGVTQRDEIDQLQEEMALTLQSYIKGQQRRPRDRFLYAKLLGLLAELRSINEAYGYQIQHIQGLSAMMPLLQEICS

NCCc1ccccc1
inactive: all assays above
